Consider 21 compounds from PubChem BioAssay.

Experiment [1] in a line: antimalarial activity against Dd2 strain (AID 2302;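 active = growth inhibition above 50% at the single 2 µM test dose, taken to imply half-maximal potency below 2 µM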;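 also: 0% = DMSO untreated growth and 100% = chloroquine plus artemisinin killed control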). Conditions: P. falciparum Dd2 in RBCs, LDH growth readout, 72 h; at 2 µM; hits give high values.
Experiment [2] is described as follows: HepG2 cytotoxicity, primary screen, cytotoxicity control for P. falciparum antimalarial project, cell-based, ATP luminescence (AID 2303;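 active = inhibition above 50%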;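 also: 0% = DMSO wells and 100% = digitonin-killed cells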). The note with it: HepG2 viability, 24-48 h, at 10 µM, hits give high values.
Experiment [3] has as its target L-lactate dehydrogenase (Plasmodium falciparum (isolate CDC / Honduras)) (UniProt Q27743). In words: PfLDH activity inhibition – cell lysate, 3D7 strain, counter-screen for P. falciparum growth inhibition project (AID 2304).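 Also: 0% = vehicle and 100% = reference inhibitor.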 Conditions: P. falciparum 3D7 crude extract, LDH APAD/NBT absorbance; at 2 µM; hits give high values.
Experiment [4] can be described thus: inhibition of 3D7 malaria parasite growth – strain 3D7 (AID 2306).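 Also: 0% = DMSO wells and 100% = chloroquine plus artemisinin control wells.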 Conditions: P. falciparum 3D7 erythrocytic growth, LDH absorbance, 72 h; at 2 µM; hits give high values.
Experiment [5] concerns the target Calcium-dependent protein kinase 1 (Plasmodium falciparum (isolate 3D7)) (UniProt P62344). The experiment is described as follows: PfCDPK1 kinase inhibitors, biochemical, TCAMS library (AID 1159585; cut-off not given, nearly all actives have IC50 up to about 0.98 µM;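 also: inhibitors leave more ATP so luminescence rises with inhibition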). Conditions: recombinant PfCDPK1, Kinase-Glo ATP depletion luminescence.
Experiment [6] addresses Plasmodium falciparum protein kinase 6 (PK6, PF3D7_1337100) (UniProt Q8IDW1). In words: PfPK6 kinase inhibitors, biochemical, TCAMS library (AID 1159586). Conditions: recombinant PfPK6, Kinase-Glo ATP depletion luminescence. On the technique in general: Kinase-Glo measures the ATP left after a reaction by luminescence.
Experiment [7] has as its target Protein kinase 7 (PK7), Plasmodium falciparum 3D7 (PF3D7_0213400) (UniProt Q7YTF7). The experiment is described as follows: inhibition of Plasmodium PK7 catalytic activity – biochemical, TCAMS antimalarial set, Kinase-Glo luminescence (AID 1159587). The note with it: recombinant PfPK7, Kinase-Glo ATP depletion luminescence.
In experiment [8] the target is Calcium-dependent protein kinase 4 (Plasmodium falciparum (isolate 3D7)) (UniProt Q8IBS5). The experiment is described as follows: PfCDPK4 kinase inhibitors, biochemical, TCAMS library (AID 1159588; cut-off not given, nearly all actives have IC50 up to about 0.91 µM). The note with it: recombinant PfCDPK4, Kinase-Glo ATP depletion luminescence.

Values without a mark were called inactive. For part of these data: Entries with a potency or affinity are not part of this list. The source made the active and inactive calls. Unless noted, no rule for the calls is given here.

Sequence of L-lactate dehydrogenase (Plasmodium falciparum (isolate CDC / Honduras)) (Q27743 whole entry, looked up): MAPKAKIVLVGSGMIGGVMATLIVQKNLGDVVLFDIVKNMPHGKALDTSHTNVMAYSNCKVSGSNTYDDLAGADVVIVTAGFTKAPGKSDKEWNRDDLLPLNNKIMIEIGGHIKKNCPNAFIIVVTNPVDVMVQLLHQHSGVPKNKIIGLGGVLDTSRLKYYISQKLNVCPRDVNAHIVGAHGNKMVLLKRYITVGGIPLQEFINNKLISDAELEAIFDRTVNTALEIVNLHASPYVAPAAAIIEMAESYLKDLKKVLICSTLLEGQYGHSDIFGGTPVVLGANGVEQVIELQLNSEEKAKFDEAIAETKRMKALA
Sequence of Plasmodium falciparum protein kinase 6 (PK6, PF3D7_1337100) (Q8IDW1 1-305): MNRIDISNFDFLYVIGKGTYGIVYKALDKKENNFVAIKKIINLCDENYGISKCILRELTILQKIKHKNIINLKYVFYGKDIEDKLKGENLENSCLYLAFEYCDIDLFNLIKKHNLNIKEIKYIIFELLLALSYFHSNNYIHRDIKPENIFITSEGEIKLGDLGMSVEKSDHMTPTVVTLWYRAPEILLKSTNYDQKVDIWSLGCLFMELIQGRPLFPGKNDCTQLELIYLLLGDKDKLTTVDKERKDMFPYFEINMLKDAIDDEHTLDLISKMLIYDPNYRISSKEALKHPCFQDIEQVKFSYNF
Sequence of Calcium-dependent protein kinase 1 (Plasmodium falciparum (isolate 3D7)) (P62344 whole entry, looked up): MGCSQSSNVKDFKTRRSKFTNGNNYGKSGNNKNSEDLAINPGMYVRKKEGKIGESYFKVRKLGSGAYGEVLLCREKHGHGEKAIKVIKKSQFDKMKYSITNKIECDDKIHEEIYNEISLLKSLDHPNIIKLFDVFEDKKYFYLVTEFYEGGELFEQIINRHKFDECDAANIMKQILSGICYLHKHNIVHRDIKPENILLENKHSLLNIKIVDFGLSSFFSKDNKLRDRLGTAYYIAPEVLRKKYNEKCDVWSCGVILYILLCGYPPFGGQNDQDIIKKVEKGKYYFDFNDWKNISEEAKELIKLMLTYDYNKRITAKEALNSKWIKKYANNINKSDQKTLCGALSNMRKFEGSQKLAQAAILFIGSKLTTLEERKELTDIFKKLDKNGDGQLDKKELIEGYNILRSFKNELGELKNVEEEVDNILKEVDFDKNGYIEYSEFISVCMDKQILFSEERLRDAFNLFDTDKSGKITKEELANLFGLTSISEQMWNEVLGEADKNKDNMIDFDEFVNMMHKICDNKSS
Sequence of Calcium-dependent protein kinase 4 (Plasmodium falciparum (isolate 3D7)) (Q8IBS5 whole entry, looked up): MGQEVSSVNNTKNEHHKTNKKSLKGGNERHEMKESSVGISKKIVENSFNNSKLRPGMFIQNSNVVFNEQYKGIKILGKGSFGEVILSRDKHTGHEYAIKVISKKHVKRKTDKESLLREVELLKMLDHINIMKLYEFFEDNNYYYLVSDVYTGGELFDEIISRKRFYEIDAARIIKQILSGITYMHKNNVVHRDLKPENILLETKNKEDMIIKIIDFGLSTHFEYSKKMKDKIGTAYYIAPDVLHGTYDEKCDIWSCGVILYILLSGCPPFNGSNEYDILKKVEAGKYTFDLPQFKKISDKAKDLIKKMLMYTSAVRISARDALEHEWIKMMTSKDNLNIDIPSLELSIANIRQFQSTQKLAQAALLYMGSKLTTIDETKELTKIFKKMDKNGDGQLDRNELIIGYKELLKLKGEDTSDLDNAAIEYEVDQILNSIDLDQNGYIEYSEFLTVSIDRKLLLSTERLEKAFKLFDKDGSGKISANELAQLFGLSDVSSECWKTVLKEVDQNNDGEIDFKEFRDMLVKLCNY
Sequence of Protein kinase 7 (PK7), Plasmodium falciparum 3D7 (PF3D7_0213400) (Q7YTF7 1-343): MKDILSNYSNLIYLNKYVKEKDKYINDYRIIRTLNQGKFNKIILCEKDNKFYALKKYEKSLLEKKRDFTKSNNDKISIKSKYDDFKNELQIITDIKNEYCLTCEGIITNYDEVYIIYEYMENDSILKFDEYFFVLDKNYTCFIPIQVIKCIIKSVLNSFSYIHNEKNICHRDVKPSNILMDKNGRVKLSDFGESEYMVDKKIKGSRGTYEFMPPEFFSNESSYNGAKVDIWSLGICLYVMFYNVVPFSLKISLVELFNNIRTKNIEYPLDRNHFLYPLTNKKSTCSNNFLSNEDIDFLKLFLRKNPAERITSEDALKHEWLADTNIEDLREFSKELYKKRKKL

In the case of `Nc1ncc(-c2ccc(F)cc2)c2ccc(-c3cccc(F)c3)cc12`, the growth inhibition in experiment [1] was 89% (active); in experiment [4], 99% (active). The figures for the inhibition in experiment [2] and in experiment [3] were 34% and 3%, respectively. In addition, the outcome in experiment [5], in experiment [6], in experiment [7] and in experiment [8] was inactive.
Take `Cc1[nH]c(C)c(-c2ccc(Br)cc2)c(=O)c1Br`: the growth inhibition in experiment [1] is 95% (active); in experiment [4], 98% (active). In addition, the figures for the inhibition in experiment [2] and in experiment [3] were 9% and 6%, respectively. In addition, the outcome in experiment [5], in experiment [6], in experiment [7] and in experiment [8] was inactive.
Consider `Cc1cnc2ccc(NS(=O)(=O)c3ccc4c(Cl)cccc4c3)cc2c1N1CCNCC1`, for which the growth inhibition in experiment [1] was 3%; in experiment [4], 101% (active). Moreover, the results for the inhibition in experiment [2] and in experiment [3] were 24% and 1%, respectively. The outcome in experiment [5], in experiment [6], in experiment [7] and in experiment [8] was inactive.
As to `O=C(c1ccc(-c2ccc(-c3nc4ccc(F)cc4[nH]3)cc2)cc1)N1CCCCC1CN1CCC(O)C1` (stereo not drawn), the values for the growth inhibition in experiment [1] and in experiment [4] were 100% (active) and 90% (active), respectively. Moreover, the figures for the inhibition in experiment [2] and in experiment [3] were 24% and -1%, respectively. Further, the result in experiment [5], in experiment [6], in experiment [7] and in experiment [8] was inactive.
In the case of `c1ccc(-c2nc(Nc3ccncc3)sc2-c2ccccc2)cc1`, the values for the growth inhibition in experiment [1] and in experiment [4] were 18% and 97% (active), respectively. The results for the inhibition in experiment [2] and in experiment [3] were -5% and 1%, respectively. The result in experiment [5], in experiment [6], in experiment [7] and in experiment [8] was inactive.
Regarding `Cc1ccc(C(=O)Nc2cccc(-c3ccc(N4CCN(C)CC4)nn3)c2)cc1[N+](=O)[O-]`, the growth inhibition is 40% in experiment [1] and 99% (active) in experiment [4]. The inhibition – broadly, the relative decrease from the control value, in per cent – is 32% in experiment [2] and -2% in experiment [3]. Also, the outcome in experiment [5], in experiment [6], in experiment [7] and in experiment [8] was inactive.
With `C(=Cc1nc2ccccc2s1)c1ccc2c(c1)OCCO2`, the growth inhibition in experiment [1] was 96% (active); in experiment [4], 98% (active). Also, the inhibition in experiment [2] is 13%; in experiment [3], 1%. The outcome in experiment [5], in experiment [6], in experiment [7] and in experiment [8] was inactive.
For the compound `CCCC(=O)Nc1ccc(OCCCN(Cc2ccccc2F)c2ccc(C#N)c(C(F)(F)F)c2)cc1`, the growth inhibition in experiment [1] is 93% (active); in experiment [4], 89% (active). Besides, the figures for the inhibition in experiment [2] and in experiment [3] were 7% and 1%, respectively. Also, the result in experiment [5], in experiment [6], in experiment [7] and in experiment [8] was inactive.
As for `CC1(C)N=C(N)N=C(N)N1OCCCOc1cccc(Cl)c1`, the growth inhibition in experiment [1] and in experiment [4] was 95% (active) each time. The inhibition in experiment [2] is 65% (active); in experiment [3] it was -4%. Also, the result in experiment [5], in experiment [6], in experiment [7] and in experiment [8] was inactive.
`CC(=O)c1ccc(NC(=O)CSc2nc(-c3ccccc3Cl)ns2)cc1`: the figures for the growth inhibition in experiment [1] and in experiment [4] were 72% (active) and 89% (active), respectively. Besides, the inhibition is -13% in experiment [2] and -1% in experiment [3]. Moreover, the outcome in experiment [5], in experiment [6], in experiment [7] and in experiment [8] was inactive.
In the case of `NCc1ccc(CNCc2cccc(-c3cccc(-c4nc5ccccc5[nH]4)c3)c2)cc1`, the growth inhibition is 11% in experiment [1] and 101% (active) in experiment [4]. The inhibition is 7% in experiment [2] and -7% in experiment [3]. In addition, the result in experiment [5], in experiment [6], in experiment [7] and in experiment [8] was inactive.
Regarding `CCOc1c(Br)cc(Cl)cc1CNCCCNc1nc2ccccc2[nH]1`, the growth inhibition was 3% in experiment [1] and 98% (active) in experiment [4]. The inhibition in experiment [2] was 27%; in experiment [3], -2%. Besides, the result in experiment [5], in experiment [6], in experiment [7] and in experiment [8] was inactive.
As for `O=C(CSc1nccn1Cc1ccco1)Nc1cc(C(F)(F)F)ccc1Cl`, the growth inhibition in experiment [1] is 66% (active); in experiment [4], 91% (active). Besides, the inhibition in experiment [2] was 9%; in experiment [3], -4%. In addition, the outcome in experiment [5], in experiment [6], in experiment [7] and in experiment [8] was inactive.
As to `CCCN(Cc1nnc(-c2ccco2)o1)C(=O)C1CCCN(C(=O)c2ccc(Cl)cc2)C1` (stereo not drawn), the growth inhibition in experiment [1] and in experiment [4] was 96% (active) throughout. The inhibition is -3% in experiment [2] and -1% in experiment [3]. The outcome in experiment [5], in experiment [6], in experiment [7] and in experiment [8] was inactive.
On to `Cc1cc(C)nc(-n2[nH]c(C)c(Cc3ccc(C(C)(C)C)cc3)c2=O)n1`, for which the growth inhibition is 61% (active) in experiment [1] and 88% (active) in experiment [4]. Besides, the figures for the inhibition in experiment [2] and in experiment [3] were -9% and -1%, respectively. Also, the outcome in experiment [5], in experiment [6], in experiment [7] and in experiment [8] was inactive.
With `Cc1cccc2[nH]c(-c3ccc(-c4cccc(NC(=O)Cc5cnc[nH]5)c4)cc3)nc12`, the values for the growth inhibition in experiment [1] and in experiment [4] were 21% and 98% (active), respectively. The inhibition in experiment [2] is 13%; in experiment [3], -4%. Besides, the outcome in experiment [5], in experiment [6], in experiment [7] and in experiment [8] was inactive.
Take `COc1ccc2nccc([C@@H](O)CN3CCC(NC(=O)/C=C/c4cc([N+](=O)[O-])ccc4OC)CC3)c2c1`: the growth inhibition was 76% (active) in experiment [1] and 99% (active) in experiment [4]. Further, the inhibition in experiment [2] was 12%; in experiment [3], -1%. Further, the result in experiment [5], in experiment [6], in experiment [7] and in experiment [8] was inactive.
Regarding `O=C(N[C@H]1CCN(Cc2ccc(OCCN3CCNCC3)c(Br)c2)C1)c1ccc(Cl)c(Cl)c1`, the results for the growth inhibition in experiment [1] and in experiment [4] were 36% and 101% (active), respectively. Further, the inhibition in experiment [2] was 69% (active); in experiment [3], 5%. Further, the result in experiment [5], in experiment [6], in experiment [7] and in experiment [8] was inactive.
Take `COc1ccc(Cc2c(C)nc3nc(N)nc(N)c3c2C)cc1`: the growth inhibition was 2% in experiment [1] and 93% (active) in experiment [4]. Besides, the inhibition was 61% (active) in experiment [2] and 8% in experiment [3]. For the same compound, the result in experiment [5], in experiment [6], in experiment [7] and in experiment [8] was inactive.
In the case of `Cc1cc(=O)c(-c2ccc(Oc3ccc(F)cc3)cc2)c(C)[nH]1`, the growth inhibition in experiment [1] is 59% (active); in experiment [4], 85% (active). Moreover, the inhibition in experiment [2] was -3%; in experiment [3], 3%. Further, the result in experiment [5], in experiment [6], in experiment [7] and in experiment [8] was inactive.
Consider `COc1cc2nc(N3CCC(CNC(=O)/C=C/c4ccccc4F)CC3)nc(N)c2cc1OC`, for which the growth inhibition in experiment [1] is 88% (active); in experiment [4], 100% (active). Moreover, the inhibition is -4% in experiment [2] and 5% in experiment [3]. The outcome in experiment [5], in experiment [6], in experiment [7] and in experiment [8] was inactive.
